In PubChem BioAssay (NCI) one finds growth data, which are given here for 40 molecules.

Molecules are shown by their SMILES. “And” between values parts separate entries of the source, which are not always exact repeats. Equal values may be shown once. Compounds without any hit were thinned out: in the full panel of roughly 83,000, 20% have a hit.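 How to read the values: 0–100, growth inhibition (40 = 60% inhibited); 0, no net growth; -100 to 0, cell death (-40 = 40% of starting cells died; -100 = all dead).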 Values without a mark were called inactive. The source made the active and inactive calls. Rule for the calls: active = growth percent below 10; inactive = the rest.

The experiment has as its system MDA-MB-468 breast. As to the kind of experiment: NCI-60 one-dose screen, 48 h (100 = growth as untreated, 0 = no growth, -100 = all killed). Particulars: 10 µM unless noted.
As to `COc1ccc(-c2nc(SCC(C)C)nc(Nc3ccc(C(=O)O)cc3)c2C#N)cc1`, the growth was 91.3%.

For the molecule `Cc1ccccc1COc1ccc(-c2onc(C)c2-c2ccc(Cl)cc2)cc1`, the growth was 36.1%.

For the molecule `CCC#CC[C@H](O)C/C=C1/C(=O)C=C[C@@H]1C/C=C\CCCC(=O)OC`, the growth is 12.4%.

As for `O=c1onc(-c2ccccc2)c2ccccc12`, the growth is 108%.

With `Cc1[nH]c(-c2ccc3cc[nH]c3c2)c2c1C(=O)CCCC2`, the growth is 15.8%.

On to `C=C1C(=O)O[C@H]2[C@H]1CC/C(Cn1cc(CNCCc3c[nH]c4ccccc34)nn1)=C\CC[C@@]1(C)O[C@@H]21`, for which the growth was 37.3%.

Take `O=C1c2c(O)cc(O)cc2O[C@@H](c2ccc(O)cc2)[C@@H]1c1c(O)cc(O)c2c(=O)cc(-c3ccc(O)c(O)c3)oc12`: the growth is 113%.

Turning to `Oc1ccc(CN2CCC(N3CCCCC3)CC2)c2cccnc12`, the growth is 23.9%.

In the case of `C[C@@H]1CC[C@@H]2[C@@H]1[C@H](OC(=O)/C=C/c1ccccc1)[C@]1(CCCOCCOCCOCCOC(=O)CCCC[C@@H]3SC[C@@H]4NC(=O)N[C@@H]43)C[C@@H](OC(=O)CO)[C@@]2(C)O1`, the growth was 111%.

Consider `Clc1ccc(N2N=C(c3cccc(Nc4ccncc4)c3)CC2c2ccccc2)cc1` (stereo not given), for which the growth is 74.1%.

As to `CCN(CC)c1ccc(/C=N/NC(=O)c2ccc(S(C)(=O)=O)cc2)c(O)c1`, the growth was 1.2% (active).

For `Nc1nc(=O)n([C@H]2C[C@H](O)[C@@H](CO)O2)cc1C=O`, the growth is 107%.

On to `Nc1ccn(C2CC(O)C(CO)O2)c(=O)n1` (stereo not given), for which the growth was 103%.

For `CC[C@]12C=CCN3CC[C@]4(C(=C(C(=O)OC)C1)Nc1cc5c(cc14)[C@@H]1[C@H](O5)[C@@H](O)[C@@]4(CC)CC(C(=O)OC)=C5Nc6cc(OC)ccc6[C@@]56CCN1[C@@H]46)[C@@H]32`, the growth was -36.8% (active).

On to `O=C1C(=O)c2c(nc3ccc(Br)cn23)-c2ccccc21`, for which the growth is -58% (active).

As to `COc1cccc(CCNc2ncnc3c2ncn3Cc2nnc3c4ccccc4c(Cl)nn23)c1`, the growth was 57.4%.

For `Cc1cc(Cc2ccccc2)c(O)c(Cc2ccccc2)c1`, the growth was 95.8%.

Consider `C=C1C(=O)O[C@H]2[C@H]1CC/C(COC(=O)c1cc3ccccc3s1)=C\CC[C@@]1(C)O[C@@H]21`, for which the growth was -48.4% (active).

For the molecule `CCOC(=O)/C(=C/c1ccc([N+](=O)[O-])cc1)C(=O)c1ccccc1`, the growth is 21.3%.

For the molecule `O=C(Nc1ccc(C(=O)O)c(O)c1)c1ccccc1`, the growth is 105% and 104%.

`O=C(CC(=O)c1cccc(Cl)c1)c1cccc(Cl)c1`: the growth is 41.7%.

`Nc1nc(Nc2ccccc2SSc2ccccc2Nc2nc(N)nc(-c3ccc4ccccc4c3)n2)nc(-c2ccc3ccccc3c2)n1`: the growth was 103%.

Regarding `C[C@@]1(CCC#N)[C@H]2CC[C@@H]3[C@H]4[C@H](C(=O)/C=C/c5cccnc5)CC[C@]4(C#N)CC[C@@]3(C)[C@]2(C)CC[C@H]1C(=O)/C=C/c1cccnc1`, the growth is 57.9%.

Take `CC(C)(C)c1nn(-c2ccccc2)c2c1CC1(CN2Cc2ccc3c(c2)OCO3)C(=O)c2ccccc2C1=O`: the growth is 111%.

On to `Cc1ccc(C=C2C(=O)NC(=O)NC2=O)cc1`, for which the growth was 108%.

Regarding `O=C1C2=C(C(=O)c3c(O)ccc(O)c31)N(c1cccnc1)Cc1ccccc1O2`, the growth was -6.39% (active).

Regarding `Cn1cc(-c2nnc(-c3cn(C)c4ncccc34)s2)c2ccccc21`, the growth is 12.6%.

Regarding `Cc1ccc(NS(=O)(=O)c2ccccc2)c(NS(=O)(=O)c2ccccc2)c1`, the growth was 104%.

For the molecule `CC(/C=C1\SC(=S)N(CC(=O)NC(Cc2c[nH]c3ccccc23)C(=O)O)C1=O)=C\c1ccccc1` (stereo not given), the growth is 95.1%.

As to `COc1nc2ccccc2cc1/C=[N+](\[O-])c1ccccc1`, the growth is 88.6%.

For `O=C1N/C(=N\c2nnc(-c3ccc(O)cc3)s2)S/C1=C\c1ccccc1O`, the growth was 99.4%.

Turning to `COc1cc(NC(C)CN(CC(C)C)C(C)C)c2ncccc2c1` (stereo not given), the growth is -15.4% (active).

For the molecule `COc1ccc2nc3cc(Cl)ccc3c(NCCNc3c4ccc(Cl)cc4nc4ccc(OC)cc34)c2c1`, the growth is -69.8% (active).

As for `O=[N+]([O-])c1ccc2[nH]c(=S)n(/C=C(/c3ccc(Cl)cc3Cl)S(=O)(=O)Cc3ccc(Cl)cc3Cl)c2c1`, the growth is 111%.

Regarding `CN1CCN(CCCOc2cccc3nc(Nc4ccc(Cl)c(C(F)(F)F)c4)ccc23)CC1`, the growth is -2.83% (active).

As for `NC(=O)CC(NC(=O)COc1ccc(Cl)cc1Cl)C(=O)O` (stereo not given), the growth was 108%.

As for `O=C(CSC(=S)n1cnnc1)NC(=O)c1ccccc1`, the growth was 119%.

`N/C(=N\C(N)=N\c1nc2ccccc2s1)c1ccncc1`: the growth was 56.6%.

Take `CC(=O)CC(c1ccccc1)c1c(C)[nH]c2ccccc12` (stereo not given): the growth was 106%.

For the molecule `COc1cccc(-c2nn(C)c3sc(C(=O)NCCN4CCN(c5ccccc5F)CC4)cc23)c1`, the growth was 45.9%.
